Hit rate of the full screen: of about 330,000 compounds, about 7,700 (2.3%) were called active. Inconclusive results (about 26%) are left out. The call rests on the fitted dose curve; in most records, active means well fitted inhibition curve with a large enough effect; inconclusive means small, poorly fitted or top-dose-only effect, or effect the other way; inactive means flat fitted curve, though single readings scatter. The entries come from a sample that favours actives as a whole. Where a call stands in place of a potency, no number is given.
assay: qHTS screen for small molecules that inhibit ELG1-dependent DNA repair in human embryonic kidney (HEK293T) cells expressing luciferase-tagged ELG1; details: HEK293T ELG1-luciferase reporter, luminescence, 16 h, DNA damage induced by 5-fluorouridine; series mostly up to 46.1 µM; further: nearly all actives have a fitted effect of over 55% in size
Summary of the method: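 HEK293T cells expressing luciferase-tagged ELG1 (2,000/well) received 5-Fluorouridine plus compound or DMSO for 16 hr at 37 °C. Luciferase was read by ONE-Glo luminescence after 30 min at room temperature.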
Potency means the concentration at half of the fitted maximal effect.

SMILES | Potency
CC(=O)c1c(C)[nH]c(C(=O)N2CCN(S(=O)(=O)c3ccc(F)c(F)c3)CC2)c1C | inactive
O=C(CN1CCN(S(=O)(=O)/C=C/c2ccccc2)CC1)Nc1ccc(N2CCOCC2)cc1 | inactive
c1ccc(-c2oc3ncnc(N4CCOCC4)c3c2-c2ccccc2)cc1 | inactive
CC1CCCCN1S(=O)(=O)c1ccc(S(=O)(=O)N(CC(=O)Nc2ccccc2)Cc2cccs2)cc1 (stereo not drawn) | 18.4 µM (active)
CC(C)(C)c1ccc(SCCc2ccncc2)cc1 | inactive
CCOc1ccc(NC(=O)CSc2nc3c(c(=O)n2-c2ccccc2OC)SCC3)cc1 | inactive
C=CCn1c(CSc2nc3ccccc3s2)nnc1SCC(=O)NCc1ccco1 | inactive
O=C(CSc1nc2ccccc2s1)Nc1ccc(C(=O)O)cc1 | inactive
COc1ccc(Nc2ncnc3sc(-c4ccccc4)cc23)c(OC)c1 | inactive
CCc1ccc(S(=O)(=O)N/N=C\c2ccc([N+](=O)[O-])o2)cc1 | inactive
CCOc1ccc(CCNC(=O)CN2C(=O)NC3(CCc4ccccc43)C2=O)cc1OCC (stereo not drawn) | inactive
COc1ccc(-c2nn(C)c(=O)c3ccccc23)cc1CNC(=O)C1CCCCC1 | 20.6 µM (active)
O=C(CSCc1ccc(Cl)cc1)N1CCN(Cc2ccc3c(c2)OCO3)CC1 | 20.6 µM (active)
O=C(Nc1cc(-c2nc3ncccc3o2)ccc1Cl)c1ccco1 | inactive
c1coc(CNc2ncnc3ccccc23)c1 | inactive
Cc1ccc(N2CCN(c3ccc([N+](=O)[O-])cn3)CC2)c(C)c1 | inactive
Cc1[nH]c2ccccc2c1C(=O)C(C)Sc1nnc(C2CC2)o1 (stereo not drawn) | inactive
Cc1nn(-c2ccccc2)c(C)c1/C=N/NC(=O)CSc1nc2ccccc2c(=O)n1-c1ccccc1 | 16.4 µM (active)
CCOC(=O)c1c(-c2ccccc2)csc1NC(=S)NC(=O)c1ccccc1 | inactive
CN(C)C(CNC(=O)c1cccc(S(=O)(=O)Nc2ccc(Br)cc2)c1)c1ccco1 (stereo not drawn) | inactive
COc1ccc(-c2nn(-c3ccccc3)cc2/C=N/Nc2ccccn2)cc1OC | 14.6 µM (active)
O=C1CCCc2c1nc(-c1cccc(Cl)c1)n2O | inactive
Cc1ccc(S(=O)(=O)NCC(=O)N2CCN(c3ccccn3)CC2)cc1 | inactive
Cc1ccc(C(=O)Nc2nnc(C3=COCCO3)o2)cc1C | inactive
CC1(C(=O)N/N=C/c2cc3c(cc2Br)OCO3)CC1(Br)Br (stereo not drawn) | inactive
COc1ccc(C)cc1Nc1nc(-c2c(C)[nH]c3ccccc23)cs1 | inactive
CCC1(C)NC(=O)N(CC(=O)N2CCN(c3cccc(Cl)c3)CC2)C1=O (stereo not drawn) | inactive
Cc1ccc(S(=O)(=O)NCc2ccc(C(=O)NC3CCC(C)CC3)cc2)cc1 (stereo not drawn) | inactive

From PubChem BioAssay AID504467 (National Center for Advancing Translational Sciences (NCATS), 2011)
